Each structure is given as a SMILES string. The campaign covered roughly 39,000 compounds. About 3,300 (8.5%) were called active. Shown is part of a subset that was picked to be rich in actives.

For this test, the system named is HepG2. As to the kind of experiment: cytotoxicity call (relative viability < 0.9). The conditions noted are these: 10 µM.
On to `OCc1ccc(O[C@@H]2O[C@H](CO)[C@@H](O)[C@H](O)[C@H]2O)cc1`, for which the cytotoxicity call is “inactive”.
Then `CC(C)C[C@@H]1NC(=O)[C@@H]2C[C@H](C(=O)NCCCCCNC(=O)CS)[C@H](c3cccc(OCCO)c3)N2C1=O`, with “inactive”; and `COc1ccc(NC(=O)N(C)C[C@H]2Oc3c(NC(=O)c4cnccn4)cccc3C(=O)N([C@H](C)CO)C[C@@H]2C)cc1`, with “inactive”.
For `COc1ccc(CN(C)C[C@@H]2OCCCC[C@H](C)Oc3ccc(NC(=O)Nc4cccc5ccccc45)cc3C(=O)N([C@@H](C)CO)C[C@@H]2C)cc1`, the cytotoxicity call is “inactive”.
Then `C[C@H](CO)N1C[C@H](C)[C@H](CN(C)Cc2ccc(Cl)c(Cl)c2)Oc2c(NC(=O)Nc3cccc4ccccc34)cccc2C1=O`, with “inactive”; and `COc1ccc(NC(=O)Nc2cccc3c2O[C@@H](CN(C)Cc2ccc(C(=O)Nc4ccccc4N)cc2)[C@@H](C)CN([C@@H](C)CO)C3=O)cc1`, with “inactive”.
Then `C[C@@H]1CCCCO[C@@H](CN(C)C(=O)Nc2cccc3ccccc23)[C@H](C)CN([C@H](C)CO)C(=O)c2cc(NS(=O)(=O)c3ccc(Cl)cc3)ccc2O1`, with “active”; and `C=CCN1C(=O)[C@]2(O[C@H](CCn3cc([C@H](O)c4ccccc4)nn3)[C@@H]([Si](C)(C)c3ccc(OC)cc3)[C@@H]2C)c2cc(N3C(=O)c4cccc5cccc3c45)ccc21`, with “inactive”.
Take `COCCCOc1ccnc(CS(=O)c2nc3ccccc3[n-]2)c1C.[Na+]` (centres undefined): the cytotoxicity call is “inactive”.
In the case of `C[C@H]1CN([C@@H](C)CO)C(=O)Cc2cc(NS(=O)(=O)c3ccccc3)ccc2O[C@H]1CN(C)S(=O)(=O)c1ccc(F)cc1` it was “inactive”.
Then `C[C@H](CO)N1C[C@H](C)[C@@H](CN(C)C(=O)Nc2cccc(Cl)c2Cl)OCc2ccccc2-c2c(n(C)c3ccccc23)C1=O`, with “active”; and `Cl.Clc1ccc(Cn2c(CN3CCCC3)nc3ccccc32)cc1`, with “inactive”.
Consider `Cc1ccc(/C=N/Nc2cnnc(=O)[nH]2)o1`, for which the cytotoxicity call is “inactive”.
In the case of `C[C@@H]1CCCCO[C@H](CN(C)S(=O)(=O)c2cccs2)[C@H](C)CN([C@H](C)CO)C(=O)c2cc(NC(=O)NC3CCCCC3)ccc2O1` it was “inactive”; in that of `C[C@@H]1CN([C@@H](C)CO)C(=O)c2cccc(NC(=O)Nc3ccc(F)cc3)c2O[C@@H]1CN(C)Cc1ccc(Cl)c(Cl)c1`, “inactive”.
Then `COc1ccc2c3c([nH]c2c1)[C@@H](CO)N(C[C@]13CN(Cc2nccs2)C1)S(=O)(=O)c1ccc(cc1)C`, with “inactive”; and `NC(=O)C1(N2CCCCC2)CCN(CCCC(=O)c2ccc(F)cc2)CC1`, with “inactive”; and `Cc1ccc2nc(SCc3ccc4ccccc4c3)[nH]c2c1`, with “active”.
On to `CCS(=O)(=O)NCC[C@@H]1CC[C@@H](NS(=O)(=O)c2ccccc2C)[C@H](CO)O1`, for which the cytotoxicity call was “inactive”.
Then `C[C@H]1CN([C@@H](C)CO)S(=O)(=O)c2ccc(C#Cc3cccnc3)cc2O[C@@H]1CN(C)C(=O)CN(C)C`, with “inactive”; and `CC(C)CN[C@H]1CCS(=O)(=O)C1`, with “inactive”.
Then `CC(C)(C)OC(=O)CC[C@]12N=C(c3ccc(OCCCO)cc3)O[C@H]1c1ccccc1CN(Cc1ccccc1)C2=O`, with “inactive”; and `C[C@@H]1CCCCO[C@H](CN(C)S(=O)(=O)c2cn(C)cn2)[C@@H](C)CN([C@@H](C)CO)C(=O)c2cc(NC(=O)c3ccncc3)ccc2O1`, with “inactive”.
Take `Cc1ccc(S(=O)(=O)NCC[C@H]2CC[C@@H](NS(=O)(=O)c3ccccc3Cl)[C@@H](CO)O2)cc1`: the cytotoxicity call was “inactive”.
On to `COc1ccc(NC(=O)N(C)C[C@H]2OCCCC[C@@H](C)Oc3ccc(NS(=O)(=O)c4ccc(F)cc4)cc3C(=O)N([C@@H](C)CO)C[C@@H]2C)cc1`, for which the cytotoxicity call is “inactive”.
In the case of `C[C@@H]1CN([C@H](C)CO)C(=O)c2cccc(NC(=O)c3nc4ccccc4s3)c2O[C@@H]1CN(C)S(=O)(=O)c1cn(C)cn1`, the cytotoxicity call was “inactive”.
On to `CC(C)[C@@H](N)c1nc2ccccc2[nH]1`, for which the cytotoxicity call is “inactive”.
`C[C@H](CO)N1C[C@H](C)[C@@H](CN(C)Cc2ccccc2F)Oc2cc(C#CC3CC3)ccc2S1(=O)=O`: the cytotoxicity call was “inactive”.
Then `CN1C=C(C(=O)OCCS(C)(=O)=O)C(C(=O)OCCS(C)(=O)=O)=CC(CCCO)=C[C@@H]1C1CC1`, with “inactive”; and `C[C@@H]1CN([C@@H](C)CO)C(=O)c2cc(NC(=O)CCCN(C)C)ccc2O[C@H]1CN(C)S(=O)(=O)c1cccs1`, with “inactive”; and `C[C@H](CO)N1C[C@H](C)[C@H](CN(C)CC2CC2)Oc2c(NS(=O)(=O)c3cccs3)cccc2C1=O`, with “inactive”.
Regarding `C[C@@H]1CN([C@@H](C)CO)C(=O)c2cccc(NC(=O)c3cnccn3)c2O[C@H]1CN(C)S(=O)(=O)c1cccs1`, the cytotoxicity call is “inactive”.
Consider `COc1ccc(NC(=O)Nc2ccc3c(c2)C(=O)N([C@@H](C)CO)C[C@H](C)[C@@H](CN(C)C(=O)Nc2cccc4ccccc24)O3)cc1`, for which the cytotoxicity call is “inactive”.
Then `C[C@@H]1CCCCO[C@H](CN(C)C(=O)Cc2ccccc2)[C@@H](C)CN([C@@H](C)CO)C(=O)c2cc(NC(=O)c3ccccc3)ccc2O1`, with “inactive”; and `COc1ccc(S(=O)(=O)Nc2cccc3c2O[C@H](CN(C)Cc2ccc(Cl)c(Cl)c2)[C@H](C)CN([C@@H](C)CO)C3=O)cc1`, with “active”.
For the compound `C[C@@H]1CCCCO[C@H](CN(C)Cc2ccc3c(c2)OCO3)[C@@H](C)CN([C@@H](C)CO)C(=O)c2cc(NC(=O)NC3CCCCC3)ccc2O1`, the cytotoxicity call is “active”.
In the case of `O=C(CN1CCOCC1)N[C@H]1CC[C@@H](CCNC(=O)Nc2cc(F)ccc2F)O[C@H]1CO`, the cytotoxicity call was “inactive”.
In the case of `C[C@@H]1CCCCO[C@@H](CN(C)Cc2ccc(Cl)c(Cl)c2)[C@@H](C)CN([C@H](C)CO)C(=O)c2cc(NS(=O)(=O)c3ccccc3)ccc2O1` it was “active”; in that of `Cc1noc(C)c1NC(=O)N(C)C[C@@H]1Oc2ccc(NC(=O)Cn3cnnn3)cc2CC(=O)N([C@H](C)CO)C[C@@H]1C`, “inactive”; in that of `C[C@@H]1CCCCO[C@H](CN(C)C(=O)Nc2ccc(C(F)(F)F)cc2)[C@H](C)CN([C@H](C)CO)C(=O)c2cc(NS(=O)(=O)c3cccs3)ccc2O1`, “inactive”.
On to `COC(=O)c1c(C(=O)OC)c2n(c(=O)c1-c1ccccc1)[C@@H]1c3ccccc3O[C@@](COCc3ccc(OC)cc3)([C@@H]1COC(=O)c1ccccc1)N2C`, for which the cytotoxicity call is “inactive”.
For the compound `CC1=CC(=O)c2ccccc2C1=O`, the cytotoxicity call is “active”.
As to `CC1(C)CC[C@]2(C(=O)O[C@@H]3O[C@H](CO)[C@@H](O)[C@H](O)[C@H]3O)CC[C@]3(C)C(=CC[C@H]4[C@@]5(C)CC[C@@H](O[C@@H]6O[C@H](C(=O)O)[C@@H](O[C@@H]7OC[C@@H](O)[C@H](O)[C@H]7O)[C@H](O[C@@H]7OC[C@](O)(CO)[C@H]7O)[C@H]6O)C(C)(C)[C@@H]5CC[C@]43C)[C@@H]2C1`, the cytotoxicity call was “inactive”.
Consider `COCCNC(=O)C[C@@H]1CC[C@@H]2[C@H](COC[C@@H](O)CN2C(=O)Nc2ccccc2OC)O1`, for which the cytotoxicity call is “inactive”.
In the case of `C[C@H]1CCCCO[C@@H](CN(C)S(=O)(=O)c2ccc(Cl)cc2)[C@@H](C)CN([C@@H](C)CO)C(=O)c2cc(NC(=O)NC3CCCCC3)ccc2O1` it was “active”.
Then `C[C@H](CO)N1C[C@H](C)[C@H](CN(C)Cc2ccc(C(F)(F)F)cc2)Oc2ccc(NC(=O)Nc3ccc(C(F)(F)F)cc3)cc2C1=O`, with “active”; and `COc1ccc([Si](C)(C)[C@@H]2[C@@H](CCn3cc(CCO)nn3)O[C@]3(C(=O)N(C)c4ccccc43)[C@H]2C)cc1`, with “inactive”.
With `CC(C)NC(=O)Nc1ccc2c(c1)C(=O)N([C@@H](C)CO)C[C@H](C)[C@H](CN(C)C(=O)Nc1ccc3c(c1)OCO3)O2`, the cytotoxicity call is “inactive”.
Then `C[C@H](CO)N1C[C@H](C)[C@H](CN(C)Cc2cccc(O)c2)OCc2ccccc2-c2c(n(C)c3ccccc23)C1=O`, with “inactive”.
Then `Cc1noc(C)c1S(=O)(=O)Nc1ccc2c(c1)CC(=O)N([C@H](C)CO)C[C@@H](C)[C@@H](CN(C)S(=O)(=O)c1cccs1)O2`, with “inactive”; and `COc1ccc(S(=O)(=O)N(C)C[C@H]2Oc3ccc(N(C)C)cc3CC(=O)N([C@@H](C)CO)C[C@H]2C)cc1`, with “inactive”; and `COc1ccc(NC(=O)Nc2ccc3c(c2)CC(=O)N([C@@H](C)CO)C[C@@H](C)[C@@H](CN(C)CC2CCCCC2)O3)cc1`, with “inactive”.
Regarding `O=C(N[C@@H](c1ccccc1)c1ccc2ccccc2n1)C1CCN(CCOc2ccc(Cl)cc2)CC1`, the cytotoxicity call is “inactive”.
Turning to `C[C@@H]1CN([C@H](C)CO)C(=O)Cc2cc(NS(=O)(=O)c3ccc(F)cc3)ccc2O[C@H]1CN(C)Cc1ccc(Oc2ccccc2)cc1`, the cytotoxicity call was “active”.
As for `C[C@@H]1CN([C@@H](C)CO)C(=O)Cc2cc(NC(=O)C3CC3)ccc2O[C@@H]1CN(C)S(=O)(=O)c1cccs1`, the cytotoxicity call is “inactive”.
Regarding `COc1ccc(NC(=O)N(C)C[C@H]2Oc3ccc(NC(=O)CCCCCC(=O)Nc4ccccc4N)cc3C(=O)N([C@@H](C)CO)C[C@H]2C)cc1`, the cytotoxicity call is “inactive”.
In the case of `C[C@H]1CCCCO[C@H](CN(C)CC2CCCCC2)[C@@H](C)CN([C@@H](C)CO)C(=O)c2cc(NS(=O)(=O)c3ccc(F)cc3)ccc2O1` it was “active”; in that of `O=C1OC2(c3ccc(O)cc3Oc3cc(O)ccc32)c2ccccc21`, “inactive”; in that of `C[C@H](CCC(=O)NCC(=O)NCCS(=O)(=O)O)[C@H]1CC[C@H]2[C@@H]3[C@H](O)C[C@@H]4C[C@H](O)CC[C@]4(C)[C@H]3C[C@H](O)[C@]12C`, “active”.
With `CCNC(=O)N1CCCC[C@@H]1CO`, the cytotoxicity call was “inactive”.
Then `COc1ccc(NC(=O)N(C)C[C@H]2OCCCC[C@H](C)Oc3ccc(NS(=O)(=O)c4ccc(OC)cc4)cc3C(=O)N([C@H](C)CO)C[C@@H]2C)cc1`, with “inactive”; and `COCC(=O)NCc1n[nH]c(=O)c2ccccc12`, with “inactive”; and `CN(C)CCCCCCNC(=O)[C@H]1C[C@H]2C(=O)NCC(=O)N2[C@H]1c1cccc(OCCO)c1`, with “inactive”.
Then `COc1ccc2c3c([nH]c2c1)[C@H](CO)N(C[C@]13CN(C1)S(=O)(=O)c1cccs1)C(=O)c1ccccc1`, with “inactive”; and `CC(C)NC(=O)N(C)C[C@H]1Oc2c(NC(=O)C3CCCCC3)cccc2C(=O)N([C@H](C)CO)C[C@@H]1C`, with “inactive”.
In the case of `Cc1ccc(Cn2c3ccccc3c3ccccc32)cc1` it was “inactive”.
For the compound `COC(=O)C1=C(C)NC(C)=C(C(=O)OC)C1c1ccccc1[N+](=O)[O-]`, the cytotoxicity call was “inactive”.
In the case of `Cl.N#Cc1ccc2[nH]cc(CCCCN3CCN(c4ccc5oc(C(N)=O)cc5c4)CC3)c2c1` it was “active”.
On to `CC(=O)OC1C(=O)C2(C)C(O)CC3OCC3(OC(C)=O)C2C(OC(=O)c2ccccc2)C2(O)CC(OC(=O)C(O)C(NC(=O)c3ccccc3)c3ccccc3)C(C)=C1C2(C)C` (centres undefined), for which the cytotoxicity call was “active”.
In the case of `C[C@H](CO)N1C[C@H](C)[C@H](CN(C)Cc2ccc(Oc3ccccc3)cc2)Oc2ccc(NC(=O)Nc3ccccc3)cc2CC1=O` it was “inactive”; in that of `C[C@@H]1CCCCO[C@H](CN(C)CC2CCCCC2)[C@H](C)CN([C@@H](C)CO)C(=O)c2cc(NC(=O)C3CCCCC3)ccc2O1`, “inactive”; in that of `C[C@H]1CN([C@@H](C)CO)C(=O)c2cc(Br)cnc2O[C@H]1CN(C)S(=O)(=O)c1ccccc1`, “inactive”.
As for `CCC(C)C(=O)OC1CCC=C2C=CC(C)C(CCC3CC(O)CC(=O)O3)C21` (centres undefined), the cytotoxicity call was “active”.
Then `CN1CCN(C(=O)C[C@H]2CC[C@@H]3[C@H](COC[C@@H](O)CN3C(=O)C3CC3)O2)CC1`, with “inactive”.

The record behind these values is the antibiotic and cytotoxicity screens of Wong et al. (2023).
